Sampled rows, rich in hits. Any-hit rate of the full collection: about 1.3%.
NR2F2 inh = NR2F2 transcriptional activity inhibitors, primary screen, cell-based, luciferase reporter, HEK293T, luminescence; HEK293T NGFI-A luciferase reporter; inhibition, % at 8.6 µM; actives 0.7% (n = 370,000); AID 686940, 2013;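 active means inhibition above a per-plate cutoff, mean inhibition of test wells between control levels plus 3 SD, cut at about 38% in these data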;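 further: cells cotransfected with COUP-TFII expression vector driving the NGFI-A reporter; 0% = median of COUP-TF2 test wells and 100% = reporter-only cells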
NR5A2 inv ag = LRH-1 (NR5A2) inverse agonists, primary screen, cell-based, luminescence, HEK293T, StAR-luciferase reporter | LRH-1 transfected, 24 h | actives 0.13% (n = 360,000) | inhibition, % at 3.6 µM;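 active means inhibition above the mean inhibition of all tested compounds plus 3 SD, cut at about 73% in these data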;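 further: 0% = DMSO wells and 100% = reporter-only cells lacking LRH-1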
SRC2 inh = inhibition of GAL4-SRC2 driven luciferase reporter, primary screen, SRC2 inhibitor project, cell-based, luminescence; Nuclear receptor coactivator 2 (Homo sapiens), Q15596; HEK293 GAL4-SRC2 luciferase reporter; inhibition, % at 9 µM; actives 0.17% (n = 370,000); AID 651957, 2012;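 active means inhibition above the mean inhibition of all tested compounds plus 3 SD, set per campaign, cut at about 52% in these data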;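 further: 0% = DMSO treated cells and 100% = cells given Gossypol at 36 µM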
NCOA3 inh = SRC3 coactivator transcriptional activity inhibitors, primary screen, cell-based, luminescence | Nuclear receptor coactivator 3 (Homo sapiens), Q9Y6Q9 | HEK293 GAL4-SRC3 luciferase reporter | inhibition, % at 3.6 µM | actives 0.17% (n = 360,000) | AID 588352, 2011;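 active means inhibition above a per-campaign cutoff, the mean of all compounds plus 3 SD, cut at about 60% in these data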;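 further: 0% = DMSO-treated cells and 100% = gossypol-treated cells at 36 µM; higher means less SRC3-driven luciferase light from the GAL4 reporter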
Target sequence (Q9Y6Q9 whole entry, looked up, the tested form may be a part): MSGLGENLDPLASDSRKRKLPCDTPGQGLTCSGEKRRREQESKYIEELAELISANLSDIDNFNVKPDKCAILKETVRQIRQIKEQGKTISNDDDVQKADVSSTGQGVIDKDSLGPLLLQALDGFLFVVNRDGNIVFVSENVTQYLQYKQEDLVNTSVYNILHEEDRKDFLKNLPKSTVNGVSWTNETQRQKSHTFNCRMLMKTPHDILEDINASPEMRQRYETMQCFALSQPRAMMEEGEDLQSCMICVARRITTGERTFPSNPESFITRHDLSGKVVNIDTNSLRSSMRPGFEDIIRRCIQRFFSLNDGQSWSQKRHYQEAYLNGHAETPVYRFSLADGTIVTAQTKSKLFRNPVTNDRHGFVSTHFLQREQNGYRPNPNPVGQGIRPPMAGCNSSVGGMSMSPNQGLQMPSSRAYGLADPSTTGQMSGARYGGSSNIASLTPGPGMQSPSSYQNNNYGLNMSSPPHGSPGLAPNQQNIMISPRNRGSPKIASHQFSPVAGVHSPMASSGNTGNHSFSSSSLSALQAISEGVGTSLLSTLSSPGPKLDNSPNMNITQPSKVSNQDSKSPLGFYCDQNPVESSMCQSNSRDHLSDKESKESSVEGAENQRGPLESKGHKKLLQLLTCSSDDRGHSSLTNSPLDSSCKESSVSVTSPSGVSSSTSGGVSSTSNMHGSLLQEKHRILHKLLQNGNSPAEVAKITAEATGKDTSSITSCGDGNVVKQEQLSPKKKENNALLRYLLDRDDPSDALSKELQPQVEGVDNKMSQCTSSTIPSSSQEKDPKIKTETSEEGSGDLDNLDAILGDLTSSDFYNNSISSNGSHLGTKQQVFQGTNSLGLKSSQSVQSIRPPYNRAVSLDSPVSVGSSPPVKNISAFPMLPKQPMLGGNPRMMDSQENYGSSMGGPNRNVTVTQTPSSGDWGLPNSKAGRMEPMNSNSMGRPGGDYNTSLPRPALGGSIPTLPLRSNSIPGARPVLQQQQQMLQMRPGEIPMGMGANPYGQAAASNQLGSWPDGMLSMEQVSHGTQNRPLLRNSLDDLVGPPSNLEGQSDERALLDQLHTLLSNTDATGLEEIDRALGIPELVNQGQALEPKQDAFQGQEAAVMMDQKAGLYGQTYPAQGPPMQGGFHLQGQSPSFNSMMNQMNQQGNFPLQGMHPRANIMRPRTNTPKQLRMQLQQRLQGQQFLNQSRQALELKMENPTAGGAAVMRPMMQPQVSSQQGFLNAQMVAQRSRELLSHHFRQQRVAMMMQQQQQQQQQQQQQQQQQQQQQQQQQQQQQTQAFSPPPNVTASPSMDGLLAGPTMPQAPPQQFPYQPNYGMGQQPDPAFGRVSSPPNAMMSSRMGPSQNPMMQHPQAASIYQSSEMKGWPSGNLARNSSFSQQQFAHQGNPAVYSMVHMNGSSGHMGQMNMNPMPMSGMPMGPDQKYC
SRC1 inh = SRC1 coactivator transcriptional activity inhibitors, primary screen, cell-based, luminescence; Nuclear receptor coactivator 1 (Homo sapiens), Q15788; HEK293 GAL4-SRC1 luciferase reporter; inhibition, % at 3.6 µM; actives 0.12% (n = 360,000); AID 588354, 2011;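 active means inhibition above the campaign mean plus 3 SD, with each screening campaign given its own cutoff, cut at about 60% in these data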;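 further: 0% = DMSO treated cells and 100% = gossypol at 36 µM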
Gli-Sufu antag = Gli-Sufu pathway antagonists, primary screen, luciferase luminescence, Sufu-KO-LIGHT cells, uHTS | Sufu-KO-LIGHT fibroblasts, Gli luciferase reporter luminescence | inhibition, % at 5 µM | actives 0.74% (n = 340,000);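 active means inhibition above about 55%, limit read from the data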;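 further: 0% = DMSO-treated cells and 100% = wells with medium but no cells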
An asterisk follows results filed as active; / = no result given; ! = a repeat was not active.

SMILES	NR2F2 inh	NR5A2 inv ag	SRC2 inh	NCOA3 inh	SRC1 inh	Gli-Sufu antag
O=C(Cc1c(Cl)cccc1Cl)OCC(=O)c1ccc[nH]1	-22	-36	-16	-31	-47	/
NC1=[N+](Cc2ccccc2)C[C@H]2C(=C3CCCC[C@H]3n3c(=O)n(-c4ccccc4)c(=O)n32)N1	-4	/	1	/	/	/
CCCC(=O)OC12CCCN(C1)/C(=C/c1cccc(N(C)C)c1)C2 (stereo unspecified)	1	/	0	/	/	/
Oc1ccc(CN2CCc3ccccc3C2)c2cccnc12	10	14	20	13	-1	84*
COc1ccc(OCC(=O)Nc2ccc(S(=O)(=O)N3CCOCC3)cc2)cc1	6	7	-2	10	1	-2
CC(=O)O[C@@H]1C[C@H]2C(C)(C)C(=O)C=C[C@]2(C)[C@H]2CC[C@@]3(C)[C@H](c4ccoc4)OC(=O)[C@H]4O[C@]43[C@@]21C	30	31	52*	26	24	2
CCN(CC(=O)Nc1ccc(OC)cc1)C(=O)CSCC(=O)Nc1cc(C)on1	-1	-1	-8	79*	0	7
COc1cccc2c1C(=O)c1c(O)c3c(c(O)c1C2=O)C[C@@](O)(C(=O)CO)C[C@@H]3O[C@H]1C[C@H](N)[C@@H](O)[C@H](C)O1	/	89*	/	-2	-33	68*
CC1=C(/C=C/C(C)=C/C=C/C(C)=C/C(=O)Nc2ccc(O)cc2)C(C)(C)CCC1	13	-57	2	-7	-14	70*!
COc1ccccc1C=CC(=O)C=Cc1ccccc1OC	50*	-6	7	2	-55	-8
Cn1c(/C=C/c2ccc([N+](=O)[O-])o2)nc2ccccc2c1=O	/	13	/	19	-19	82*
NC(=S)NN=Cc1nccc2c(N)cccc12	-17	29	-22	62*	74*	/
COc1cc(C2C(C#N)=C(N)Oc3cc(N)ccc32)cc(OC)c1OC (stereo unspecified)	-14	-8	15	22	-4	55*
C=CCN1[C@H](C)COc2cccc(N3CCCC3)c2S1(=O)=O	-2	/	23	/	/	/
CN(C)CC1CCC/C(=C\c2ccc(OC(=O)c3ccc(Cl)cc3)cc2)C1=O (stereo unspecified)	-9	53	-21	51	67*	10
Oc1ccccc1N=Nc1nc(-c2ccccc2)c(-c2ccccc2)[nH]1	-9	98*	27	87*	74*	93*
CC1CCCN(CCCNC(=O)c2ccc3c(c2)N(Cc2ccc(F)cc2)C(=O)c2ccccc2S3=O)C1 (stereo unspecified)	-8	0	13	19	-24	66*
CC(=O)n1cc(N(C(=O)CCl)c2ccc([N+](=O)[O-])cc2)c2ccccc21	19	34	56*	21	-6	5
CC(=O)c1nnn(-c2nc(N)nc(N(c3ccccc3)c3ccccc3)n2)c1C	-3	13	14	19	2	16
CCOC(CNC(=O)c1cc2c(=O)n(CC)c3ccccc3c2s1)OCC	-13	16	-24	10	-9	11
C/C(=N\NC(=O)CSc1nnc(-c2ccccc2)n1-c1ccc(C)cc1)c1ccc(-c2ccccc2)cc1	-17	/	2	/	/	/
Cc1cc(C=C2C(=O)c3ccccc3C2=O)c(C)n1-c1ccccc1	0	-7	3	85*	2	12
Cc1cc(NC(=O)COc2ccc(Cl)cc2Cl)n(-c2ccccc2)n1	8	0	24	6	-40	5
C(=NNc1ccc2ccccc2n1)c1ccccn1	-45	80*	-20	68*	72*	/
N=c1n(Cc2ccccc2)c2ccccc2n1CC(O)COc1ccc(Cl)cc1Cl (stereo unspecified)	-3	-1	-6	16	-22	56*
SMILES	NR2F2 inh	NR5A2 inv ag	SRC2 inh	NCOA3 inh	SRC1 inh	Gli-Sufu antag
Cc1cccc(OCC(C)CN2CCC(C(O)(c3ccccc3)c3ccccc3)CC2)c1 (stereo unspecified)	-12	/	2	/	/	/
COc1ccc(OC)c2[nH]c(C(=O)N/N=C/c3ccccc3O)cc12	-1	21	32	34	10	59*
CN(C)c1ccc(/C=C/c2ccc3c4ccccc4ccc3[n+]2-c2ccccc2)cc1	85*	91*	-25	77*	71*	92*
CSc1ccccc1OCc1cc(C(=O)NC(C)c2cnn(C)c2)no1 (stereo unspecified)	-8	-25	-16	-29	-47	-19
CN(C)CC1CCC/C(=C\c2ccc(OC(=O)/C=C/c3ccccc3)cc2)C1=O (stereo unspecified)	15	-10	-6	-5	-4	1
O=[N+]([O-])c1ccc(O)c(/C=N/Nc2ccccn2)c1	-25	39	20	49	27	72*
CCN(CC)c1ccc2nc3ccccc3[n+](CC)c2c1	/	76*	/	68*	63*	26
Cc1ccccc1CNC(=O)c1cccc2c1C(=O)N(Cc1cccnc1)C2	2	/	4	/	/	/
O=C(NC1CC1c1ccccc1)N1CCC(c2nc3ccc(Cl)cc3[nH]2)CC1 (stereo unspecified)	3	/	12	/	/	/
CS(=O)(=O)N1CCC[C@]2(CC[C@H](CCC#N)O2)C1	-13	/	-4	/	/	/
CCOC(=O)[C@@H](CCc1ccccc1)N[C@@H](C)C(=O)N1CCC[C@H]1C(=O)O	1	/	-15	/	/	/
Cc1ccc(C)c(S(=O)(=O)N2CCN(Cc3ccc(O)c4ncccc34)CC2)c1	13	23	16	5	12	74*
CCN(CC)CCNC(=O)c1ccc2c(=O)n(C3CCCC3)c(=S)[nH]c2c1	2	-36	3	-1	5	71*
COc1ccc(-c2cn[nH]c2-c2ccc(O)cc2O)cc1	19	9	54*	48	55	-10
O=[N+]([O-])c1ccc(O)c(/C=N/Nc2nc3ccccc3[nH]2)c1	-34	91*	8	64*	17	12
CN(CC(=O)Nc1ccc(F)cc1)C(=O)c1cccc(S(=O)(=O)N2CCN(c3ccccc3)CC2)c1	16	28	12	8	-1	20
